Common to all, as to experiment: DAPPL (digital affinity profiling via proximity ligation, sequencing); 10 mM Tris-HCl pH 7.5, 50 mM NaCl, 1 mM DTT, 4% glycerol, room temperature, 30 min; GST-TFs on glutathione beads, 16-mer random dsDNA library, 0.1% formaldehyde crosslink after washing; high values mean tight binding
Conditions in all cases: protein: recombinant; tags: N-terminal GST; dsDNA, one strand shown

One experiment addresses T1, ELK1 (Homo sapiens, UniProt P19419 1-428).
T1 sequence: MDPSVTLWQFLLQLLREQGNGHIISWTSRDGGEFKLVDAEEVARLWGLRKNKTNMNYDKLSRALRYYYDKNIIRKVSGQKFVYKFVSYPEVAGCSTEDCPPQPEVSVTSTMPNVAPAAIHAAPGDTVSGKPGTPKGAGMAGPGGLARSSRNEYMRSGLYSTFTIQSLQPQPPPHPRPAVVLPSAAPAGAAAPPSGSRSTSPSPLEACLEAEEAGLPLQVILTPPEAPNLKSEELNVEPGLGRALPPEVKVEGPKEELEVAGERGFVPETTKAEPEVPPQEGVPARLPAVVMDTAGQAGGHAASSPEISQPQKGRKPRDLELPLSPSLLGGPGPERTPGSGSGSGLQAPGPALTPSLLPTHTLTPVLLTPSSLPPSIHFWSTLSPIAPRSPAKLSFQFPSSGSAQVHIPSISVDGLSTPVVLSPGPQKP
In short, it runs like this: (§1)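 GST fusions of human transcription factors were expressed in yeast and captured with glutathione beads. Once given DNA barcodes and pooled alongside a tag-only sample, they were incubated for 30 min at room temperature with 200 nmole of a random double-stranded 16-mer DNA library in Tris/NaCl/DTT/glycerol buffer, then washed, crosslinked (0.1% formaldehyde), proximity-ligated, PCR-amplified and sequenced on an Illumina NextSeq500. The binding signal of each hexamer is its read frequency for a factor divided by its frequency for the tag-only sample.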

The target of a further experiment is T2, GABPA (Homo sapiens, UniProt Q06546 1-454).
T2 sequence: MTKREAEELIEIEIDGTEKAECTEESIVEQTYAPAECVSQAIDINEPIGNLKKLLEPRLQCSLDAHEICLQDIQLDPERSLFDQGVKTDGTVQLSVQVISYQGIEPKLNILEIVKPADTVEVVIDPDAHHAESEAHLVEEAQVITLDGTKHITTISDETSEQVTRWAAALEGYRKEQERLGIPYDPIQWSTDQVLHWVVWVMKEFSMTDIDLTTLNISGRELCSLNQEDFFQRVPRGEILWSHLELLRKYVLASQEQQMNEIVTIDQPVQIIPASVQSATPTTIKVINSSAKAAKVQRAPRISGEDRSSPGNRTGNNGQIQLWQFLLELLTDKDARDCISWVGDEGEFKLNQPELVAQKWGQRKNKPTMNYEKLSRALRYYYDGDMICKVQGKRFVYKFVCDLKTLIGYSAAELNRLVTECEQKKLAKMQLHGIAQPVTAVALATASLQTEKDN
In short, it runs like this:
as §1

The target in a further experiment is T3, ERG (Homo sapiens, UniProt P11308 1-479).
T3 sequence: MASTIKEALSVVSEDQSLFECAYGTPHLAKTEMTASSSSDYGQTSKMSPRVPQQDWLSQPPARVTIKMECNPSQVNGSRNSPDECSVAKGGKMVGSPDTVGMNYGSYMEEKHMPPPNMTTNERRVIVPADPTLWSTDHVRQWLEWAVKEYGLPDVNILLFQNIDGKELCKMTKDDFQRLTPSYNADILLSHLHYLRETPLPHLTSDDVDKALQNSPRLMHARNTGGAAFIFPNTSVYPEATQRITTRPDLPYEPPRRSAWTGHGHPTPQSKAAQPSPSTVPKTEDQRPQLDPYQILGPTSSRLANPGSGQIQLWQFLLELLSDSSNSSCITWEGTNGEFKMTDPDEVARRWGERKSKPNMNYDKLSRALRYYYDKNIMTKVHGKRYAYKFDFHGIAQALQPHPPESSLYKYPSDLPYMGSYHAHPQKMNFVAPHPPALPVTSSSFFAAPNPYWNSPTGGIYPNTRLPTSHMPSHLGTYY
The method, boiled down: as §1

The target of a further experiment is ELF1 (Homo sapiens, UniProt P32519 1-619). In short, it runs like this:
as §1

The target in the next experiment is ETV5 (Homo sapiens, UniProt P41161 1-510). The method, boiled down:
as §1

In a further experiment the target is ELF4 (Homo sapiens, UniProt Q99607 1-663). The method, boiled down: as §1
Chain of ELF4 (Q99607 whole entry): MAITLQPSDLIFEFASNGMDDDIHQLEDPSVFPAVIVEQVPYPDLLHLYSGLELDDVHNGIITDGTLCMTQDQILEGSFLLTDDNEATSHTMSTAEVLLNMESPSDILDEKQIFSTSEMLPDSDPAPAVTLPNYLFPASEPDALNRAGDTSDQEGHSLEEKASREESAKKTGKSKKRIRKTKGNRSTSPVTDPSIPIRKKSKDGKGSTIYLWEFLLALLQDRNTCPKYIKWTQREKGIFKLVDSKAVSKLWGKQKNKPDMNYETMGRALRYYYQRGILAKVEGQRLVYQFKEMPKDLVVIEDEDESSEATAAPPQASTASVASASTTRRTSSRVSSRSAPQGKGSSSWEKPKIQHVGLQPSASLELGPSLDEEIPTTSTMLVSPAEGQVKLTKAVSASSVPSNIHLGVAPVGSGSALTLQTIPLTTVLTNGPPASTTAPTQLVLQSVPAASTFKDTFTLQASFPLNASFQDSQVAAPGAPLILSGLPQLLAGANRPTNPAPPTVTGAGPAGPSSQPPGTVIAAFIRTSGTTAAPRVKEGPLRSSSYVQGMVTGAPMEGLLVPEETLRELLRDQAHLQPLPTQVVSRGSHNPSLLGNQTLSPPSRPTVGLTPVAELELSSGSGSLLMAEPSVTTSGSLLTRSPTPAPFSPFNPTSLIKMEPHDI
A further experiment has as its target T4, ELF3 (Homo sapiens, UniProt P78545 1-371).
T4 sequence: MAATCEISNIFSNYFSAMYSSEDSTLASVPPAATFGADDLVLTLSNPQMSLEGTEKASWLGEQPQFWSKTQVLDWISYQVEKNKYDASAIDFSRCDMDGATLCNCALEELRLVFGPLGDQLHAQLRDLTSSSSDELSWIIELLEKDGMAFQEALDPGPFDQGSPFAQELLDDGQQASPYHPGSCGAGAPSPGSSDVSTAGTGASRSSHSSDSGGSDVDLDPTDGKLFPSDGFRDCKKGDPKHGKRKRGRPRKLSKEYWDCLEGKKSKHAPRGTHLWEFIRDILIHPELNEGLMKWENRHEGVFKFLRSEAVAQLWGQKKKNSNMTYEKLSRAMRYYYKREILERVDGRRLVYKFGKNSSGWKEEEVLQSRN
In short, it runs like this: as §1

The next experiment addresses T5, ERF (Homo sapiens, UniProt P50548 1-548).
T5 sequence: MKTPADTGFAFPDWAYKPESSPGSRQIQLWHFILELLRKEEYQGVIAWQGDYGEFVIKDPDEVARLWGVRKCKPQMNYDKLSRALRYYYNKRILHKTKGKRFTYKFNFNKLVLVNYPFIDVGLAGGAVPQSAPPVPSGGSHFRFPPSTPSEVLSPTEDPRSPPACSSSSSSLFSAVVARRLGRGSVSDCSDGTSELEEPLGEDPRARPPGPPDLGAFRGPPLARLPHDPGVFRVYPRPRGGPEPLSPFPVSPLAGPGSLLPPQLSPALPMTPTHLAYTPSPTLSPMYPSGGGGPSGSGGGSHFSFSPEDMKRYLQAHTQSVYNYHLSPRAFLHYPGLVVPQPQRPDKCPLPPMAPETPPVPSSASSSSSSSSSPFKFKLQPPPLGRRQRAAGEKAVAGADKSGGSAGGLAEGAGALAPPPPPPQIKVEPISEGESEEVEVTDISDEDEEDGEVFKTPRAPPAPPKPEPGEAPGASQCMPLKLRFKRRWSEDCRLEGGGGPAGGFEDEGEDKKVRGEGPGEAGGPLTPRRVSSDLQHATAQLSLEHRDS
The method, boiled down: as §1

A further experiment concerns the target T6, ETV3L (Homo sapiens, UniProt Q6ZN32 1-361).
T6 sequence: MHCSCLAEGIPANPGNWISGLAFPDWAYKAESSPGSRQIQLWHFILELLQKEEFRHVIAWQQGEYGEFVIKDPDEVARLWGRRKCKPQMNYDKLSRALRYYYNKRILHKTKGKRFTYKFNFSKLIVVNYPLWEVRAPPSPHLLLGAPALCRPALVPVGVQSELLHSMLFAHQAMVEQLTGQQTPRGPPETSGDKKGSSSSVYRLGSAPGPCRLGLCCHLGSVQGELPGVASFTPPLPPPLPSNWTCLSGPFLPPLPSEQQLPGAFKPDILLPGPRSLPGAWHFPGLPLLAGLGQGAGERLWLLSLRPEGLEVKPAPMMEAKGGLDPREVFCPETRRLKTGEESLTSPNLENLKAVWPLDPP
In short, it runs like this:
as §1

Another experiment has as its target T7, ETS2 (Homo sapiens, UniProt P15036 1-469).
T7 sequence: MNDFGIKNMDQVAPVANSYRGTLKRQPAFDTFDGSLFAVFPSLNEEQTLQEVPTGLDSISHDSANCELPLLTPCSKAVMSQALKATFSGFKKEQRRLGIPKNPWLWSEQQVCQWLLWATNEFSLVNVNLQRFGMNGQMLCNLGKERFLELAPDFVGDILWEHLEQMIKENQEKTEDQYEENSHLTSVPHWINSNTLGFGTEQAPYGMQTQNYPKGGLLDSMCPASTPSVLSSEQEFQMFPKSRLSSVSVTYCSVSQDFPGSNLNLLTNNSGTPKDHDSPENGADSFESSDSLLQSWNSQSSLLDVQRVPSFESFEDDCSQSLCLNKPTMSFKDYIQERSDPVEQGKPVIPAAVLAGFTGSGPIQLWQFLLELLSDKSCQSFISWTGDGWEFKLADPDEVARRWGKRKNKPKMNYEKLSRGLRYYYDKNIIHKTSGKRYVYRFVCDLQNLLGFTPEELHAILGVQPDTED
The method, boiled down:
as §1

The next experiment addresses T8, ETV3 (Homo sapiens, UniProt P41162-2 1-143).
T8 sequence: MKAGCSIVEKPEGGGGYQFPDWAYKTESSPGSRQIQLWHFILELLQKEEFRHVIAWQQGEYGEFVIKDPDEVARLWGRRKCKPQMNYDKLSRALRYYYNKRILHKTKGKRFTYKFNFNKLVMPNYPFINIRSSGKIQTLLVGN
The method, boiled down:
as §1

Chain of ELF1 (P32519 whole entry): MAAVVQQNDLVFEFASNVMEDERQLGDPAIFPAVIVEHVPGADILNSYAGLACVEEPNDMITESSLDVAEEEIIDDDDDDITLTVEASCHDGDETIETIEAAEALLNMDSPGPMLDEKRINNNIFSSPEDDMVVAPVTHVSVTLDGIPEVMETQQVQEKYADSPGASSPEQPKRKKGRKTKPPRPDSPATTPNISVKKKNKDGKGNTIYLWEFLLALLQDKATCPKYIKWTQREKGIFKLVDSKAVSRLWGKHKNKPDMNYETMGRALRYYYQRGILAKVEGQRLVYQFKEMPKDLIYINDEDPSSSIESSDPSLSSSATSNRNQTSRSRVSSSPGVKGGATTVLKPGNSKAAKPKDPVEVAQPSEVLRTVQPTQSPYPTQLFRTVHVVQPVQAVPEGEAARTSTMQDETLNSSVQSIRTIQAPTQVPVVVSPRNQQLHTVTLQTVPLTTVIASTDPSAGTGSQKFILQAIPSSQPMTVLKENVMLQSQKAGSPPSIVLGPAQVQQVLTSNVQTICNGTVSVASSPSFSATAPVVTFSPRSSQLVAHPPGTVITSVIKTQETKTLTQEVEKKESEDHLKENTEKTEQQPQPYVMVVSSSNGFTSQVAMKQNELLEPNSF
Chain of ETV5 (P41161 whole entry): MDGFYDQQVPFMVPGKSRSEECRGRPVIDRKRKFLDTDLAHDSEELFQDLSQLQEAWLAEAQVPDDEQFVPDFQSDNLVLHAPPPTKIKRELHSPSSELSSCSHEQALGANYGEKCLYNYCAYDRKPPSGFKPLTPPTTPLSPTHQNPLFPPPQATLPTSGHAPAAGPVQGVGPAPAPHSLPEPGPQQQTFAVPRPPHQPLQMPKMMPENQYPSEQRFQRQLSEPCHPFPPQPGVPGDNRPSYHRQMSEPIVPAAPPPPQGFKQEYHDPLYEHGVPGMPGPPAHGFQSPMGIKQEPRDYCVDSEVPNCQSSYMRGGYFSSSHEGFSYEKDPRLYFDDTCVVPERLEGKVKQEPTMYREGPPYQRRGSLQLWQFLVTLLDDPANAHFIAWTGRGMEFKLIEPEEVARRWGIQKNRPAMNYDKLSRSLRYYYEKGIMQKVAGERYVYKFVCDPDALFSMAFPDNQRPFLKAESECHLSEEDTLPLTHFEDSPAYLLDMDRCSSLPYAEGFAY

Consider CCCAAG, for which the binding signal in the experiment with ELK1 is 1.07 fold enrichment (6-mer frequency, TF over GST control); with GABPA it was 1.07 fold enrichment (6-mer frequency, TF over GST control); with ERG it was 1.04 fold enrichment (6-mer frequency, TF over GST control); with ELF1, 1.06 fold enrichment (6-mer frequency, TF over GST control); with ETV5, 1.01 fold enrichment (6-mer frequency, TF over GST control); with ELF4 it was 1.03 fold enrichment (6-mer frequency, TF over GST control). For the same sequence, the binding signal with ELF3 is 1.12 fold enrichment (6-mer frequency, TF over GST control); with ERF, 1.06 fold enrichment (6-mer frequency, TF over GST control); with ETV3L, 1.01 fold enrichment (6-mer frequency, TF over GST control); in the experiment with ETS2, 1 fold enrichment (6-mer frequency, TF over GST control); with ETV3 it was 1.03 fold enrichment (6-mer frequency, TF over GST control).

For the origin of these results see paper PMC7862700, “An all-to-all approach to the identification of sequence-specific readers for epigenetic DNA modifications on cytosine”.
